# In PubChem BioAssay AID1159580 (chemical genetic matrix, 2015):
# “And” between values parts separate entries of the source, which are not always exact repeats. Identical values can stand only once. Among all 5,500 compounds or so, about 2,000 (36%) were called active. Not shown: some 18% with an inconclusive outcome. Rule as the data show it: active = normalized growth mostly below about 0.91 (no sharp cut-off); inconclusive = no clear call, values can overlap the other calls; inactive = mostly above about 0.92. The list shows a part of the results.
# Test: chemical genetic growth profiling, strain panel (AID 1159580);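 also: tested at 20 µM; growth read once vehicle control cultures reached saturation at 30 °C; 1 = growth at the plate median or of vehicle wells; lower values mean less growth of the strain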
# Conditions: S. cerevisiae deletion strains, growth OD
smiles,measurement,setting,value
CCC(=O)OCC(=O)[C@@]1(OC(=O)CC)[C@@H](C)CC2C3CCC4=CC(=O)C=C[C@]4(C)C3(F)[C@@H](O)C[C@@]21C (stereo partly drawn),normalized growth,"locus YAL013W, strain DEP1, stronger effect = lower value",0.876 (active)
same,normalized growth,"locus YAL021C, strain ccr4, stronger effect = lower value",0.958 (inactive)
same,normalized growth,"locus YAL026C, strain drs2, stronger effect = lower value",1 (inactive)
same,normalized growth,"locus YAL030W, strain snc1, stronger effect = lower value",1 (inactive)
same,normalized growth,"locus YBL061C, strain skt5, stronger effect = lower value",1.01 (inactive)
same,normalized growth,"locus YBR009C, strain hhf1, stronger effect = lower value",0.999 (inactive)
same,normalized growth,"locus YBR021W, strain FUR4, stronger effect = lower value",0.779 (active)
same,normalized growth,"locus YBR023C, strain chs3, stronger effect = lower value",1.01 (inactive)
same,normalized growth,"locus YBR171W, strain sec66, stronger effect = lower value",1 (inactive)
same,normalized growth,"locus YBR229C, strain ROT2, stronger effect = lower value",0.925 (inactive)
same,normalized growth,"locus YBR231C, strain swc5, stronger effect = lower value",1.01 (inactive)
same,normalized growth,"locus YBR279W, strain paf1, stronger effect = lower value",1.01 (inactive)
same,normalized growth,"locus YCL011C, strain gbp2, stronger effect = lower value",0.988 (inactive)
same,normalized growth,"locus YCL016C, strain dcc1, stronger effect = lower value",1.01 (inactive)
same,normalized growth,"locus YCL029C, strain bik1, stronger effect = lower value",0.952 (inactive)
same,normalized growth,"locus YCL061C, strain MRC1, stronger effect = lower value",1.01 (inactive)
same,normalized growth,"locus YCL069W, strain vba3, stronger effect = lower value",0.996 (inactive)
same,normalized growth,"locus YCR088W, strain abp1, stronger effect = lower value",0.997 (inactive)
same,normalized growth,"locus YDL005C, strain med2, stronger effect = lower value",0.994 (inactive)
same,normalized growth,"locus YDL035C, strain GPR1, stronger effect = lower value",0.846 (active)
same,normalized growth,"locus YDL040C, strain nat1, stronger effect = lower value",1 (inactive)
same,normalized growth,"locus YDL074C, strain BRE1, stronger effect = lower value",0.793 (inactive)
same,normalized growth,"locus YDL101C, strain DUN1, stronger effect = lower value",0.95 (inactive)
same,normalized growth,"locus YDL134C, strain PPH21, stronger effect = lower value",0.844 (active)
same,normalized growth,"locus YDL185W, strain tfp1, stronger effect = lower value",0.927 (inactive)
same,normalized growth,"locus YDL192W, strain arf1, stronger effect = lower value",0.927 (inactive)
same,normalized growth,"locus YDR001C, strain nth1, stronger effect = lower value",0.991 (inactive)
same,normalized growth,"locus YDR069C, strain doa4, stronger effect = lower value",0.993 (inactive)
same,normalized growth,"locus YDR101C, strain arx1, stronger effect = lower value",0.948 (inactive)
same,normalized growth,"locus YDR137W, strain rgp1, stronger effect = lower value",1.01 (inactive)
same,normalized growth,"locus YDR150W, strain NUM1, stronger effect = lower value",0.974 (inactive)
same,normalized growth,"locus YDR159W, strain sac3, stronger effect = lower value",1.01 (inactive)
same,normalized growth,"locus YDR162C, strain NBP2, stronger effect = lower value",0.708 (active)
same,normalized growth,"locus YDR195W, strain ref2",1 (inactive)
same,normalized growth,"locus YDR297W, strain sur2, stronger effect = lower value",0.996 (inactive)
same,normalized growth,"locus YDR318W, strain mcm21, stronger effect = lower value",0.945 (inactive)
same,normalized growth,"locus YDR334W, strain swr1, stronger effect = lower value",1.01 (inactive)
same,normalized growth,"locus YDR335W, strain msn5, stronger effect = lower value",0.998 (inactive)
same,normalized growth,"locus YDR388W, stronger effect = lower value",0.947 (inactive)
same,normalized growth,"locus YDR392W, strain spt3, stronger effect = lower value",0.988 (inactive)
same,normalized growth,"locus YDR502C, strain sam2, stronger effect = lower value",0.926 (inactive)
same,normalized growth,"locus YEL003W, strain gim4, stronger effect = lower value",0.996 (inactive)
same,normalized growth,"locus YEL037C, strain rad23, stronger effect = lower value",0.987 (inactive)
same,normalized growth,"locus YEL061C, strain CIN8 (second series), stronger effect = lower value",0.989 (inactive)
same,normalized growth,"locus YEL061C, strain CIN8, stronger effect = lower value",0.935 (inactive)
same,normalized growth,"locus YER015W, strain faa2, stronger effect = lower value",0.995 (inactive)
same,normalized growth,"locus YER016W, strain bim1, stronger effect = lower value",1.01 (inactive)
same,normalized growth,"locus YER110C, stronger effect = lower value",0.952 (inactive)
same,normalized growth,"locus YER111C, strain swi4, stronger effect = lower value",0.999 (inactive)
same,normalized growth,"locus YER155C, strain BEM2 (second series), stronger effect = lower value",1.01 (inactive)
same,normalized growth,"locus YER155C, strain BEM2, stronger effect = lower value",0.963 (inactive)
same,normalized growth,"locus YER167W, strain BCK2, stronger effect = lower value",0.881 (active)
same,normalized growth,"locus YFR010W, strain ubp6, stronger effect = lower value",0.993 (inactive)
same,normalized growth,"locus YGL078C, strain dbp3, stronger effect = lower value",0.975 (inactive)
same,normalized growth,"locus YGL086W, strain mad1, stronger effect = lower value",0.954 (inactive)
same,normalized growth,"locus YGL167C, strain pmr1, stronger effect = lower value",1 (inactive)
same,normalized growth,"locus YGL173C, strain kem1, stronger effect = lower value",1 (inactive)
same,normalized growth,"locus YGL227W, strain vid30, stronger effect = lower value",0.995 (inactive)
same,normalized growth,"locus YGL240W, strain doc1, stronger effect = lower value",1 (inactive)
same,normalized growth,"locus YGL248W, strain PDE1, stronger effect = lower value",0.943 (inactive)
same,normalized growth,"locus YGL253W, strain hxk2, stronger effect = lower value",1.03 (inactive)
same,normalized growth,"locus YGR135W, strain pre9, stronger effect = lower value",0.863 (active)
same,normalized growth,"locus YGR252W, strain gcn5, stronger effect = lower value",0.71 (active)
same,normalized growth,"locus YHR013C, strain ard1, stronger effect = lower value",1.01 (inactive)
same,normalized growth,"locus YHR027C, strain rpn1, stronger effect = lower value",1 (inactive)
same,normalized growth,"locus YHR030C, strain SLT2, stronger effect = lower value",0.896 (active) and 0.998 (inactive)
same,normalized growth,"locus YHR079C, strain IRE1 (second series), stronger effect = lower value",0.974 (inactive)
same,normalized growth,"locus YHR079C, strain IRE1, stronger effect = lower value",1.02 (inactive)
same,normalized growth,"locus YHR094C, strain hxt1, stronger effect = lower value",0.965 (inactive)
same,normalized growth,"locus YHR129C, strain ARP1, stronger effect = lower value",0.943 (inactive)
same,normalized growth,"locus YHR142W, strain chs7, stronger effect = lower value",0.988 (inactive)
same,normalized growth,"locus YHR200W, strain rpn10, stronger effect = lower value",0.929 (inactive)
same,normalized growth,"locus YIL066C, strain RNR3, stronger effect = lower value",0.806 (active)
same,normalized growth,"locus YIL073C, strain SPO22, stronger effect = lower value",0.825 (inactive)
same,normalized growth,"locus YIL125W, strain kgd1, stronger effect = lower value",0.971 (inactive)
same,normalized growth,"locus YIR030C, strain dcg1, stronger effect = lower value",0.959 (inactive)
same,normalized growth,"locus YJL092W, strain hpr5, stronger effect = lower value",0.996 (inactive)
same,normalized growth,"locus YJL095W, strain BCK1 (second series), stronger effect = lower value",1 (inactive)
same,normalized growth,"locus YJL095W, strain BCK1, stronger effect = lower value",0.761 (active) and 1.01 (inactive)
same,normalized growth,"locus YJL115W, strain asf1, stronger effect = lower value",0.999 (inactive)
same,normalized growth,"locus YJL129C, strain trk1, stronger effect = lower value",0.951 (inactive)
same,normalized growth,"locus YJL134W, strain LCB3, stronger effect = lower value",0.961 (inactive)
same,normalized growth,"locus YJL154C, strain vps35, stronger effect = lower value",0.981 (inactive)
same,normalized growth,"locus YJL164C, strain tpk1, stronger effect = lower value",1 (inactive)
same,normalized growth,"locus YJL166W, strain qcr8, stronger effect = lower value",0.997 (inactive)
same,normalized growth,"locus YJL168C, strain set2, stronger effect = lower value",0.956 (inactive)
same,normalized growth,"locus YJL187C, strain SWE1 (second series), stronger effect = lower value",0.942 (inactive)
same,normalized growth,"locus YJL187C, strain SWE1, stronger effect = lower value",0.996 (inactive)
